Compounds without any hit were thinned out: in the full panel of roughly 83,000, 20% have a hit.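 96-well plates, one dose, 48 hours. Percent growth reported; active if below 10.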 A number with no mark means an inactive call. Active and inactive are the calls of the source.
How the values were obtained:
Assay in all cases: NCI-60 one-dose screen, 48 h (100 = growth as untreated, 0 = no growth, -100 = all killed)
Details in all cases: 10 µM
T-47D breast = test system: T-47D breast
BT-549 breast = test system: BT-549 breast
MDA-MB-435 melanoma = test system: MDA-MB-435 melanoma
SW-620 colon = test system: SW-620 colon
MCF7 breast = test system: MCF7 breast
HCT-116 colon = test system: HCT-116 colon
HCC-2998 colon = test system: HCC-2998 colon
KM12 colon = test system: KM12 colon
MDA-MB-468 breast = test system: MDA-MB-468 breast

| Structure (SMILES) | growth (T-47D breast) | growth (BT-549 breast) | growth (MDA-MB-435 melanoma) | growth (SW-620 colon) | growth (MCF7 breast) | growth (HCT-116 colon) | growth (HCC-2998 colon) | growth (KM12 colon) | growth (MDA-MB-468 breast) |
| --- | --- | --- | --- | --- | --- | --- | --- | --- | --- |
| Nc1n[nH]c2cccc(C#Cc3cccc(NC(=O)Nc4cc(C(F)(F)F)cc(C(F)(F)F)c4)c3)c12 | -11.3% (active) | -66.8% (active) | -76.7% (active) | -75.7% (active) | -37.2% (active) | 2.34% (active) | -95.3% (active) | -61.5% (active) | -59.7% (active) |
| COc1ccc2[nH]c(=O)c(CSc3nccc(-c4ccc(Cl)cc4)n3)cc2c1 | -8.11% (active) | 30.6% | 55% | 45.4% | 7.81% (active) | -30.5% (active) | 48.3% | 31.7% | -28.5% (active) |
| Cc1ccc(/C=C(\C#N)n2nnc3c(F)cccc32)cc1 | 24.5% | -13.4% (active) | 8.1% (active) | 14% | 8.62% (active) | 27% | -20.1% (active) | -1.08% (active) | 37.8% |
| O=C1Nc2cc(Cl)ccc2/C1=C/c1cccc(OCc2ccc(Br)cc2F)c1 | 9.72% (active) | 10.5% | -64.4% (active) | 19.5% | 5.38% (active) | 1.63% (active) | 26% | 1.67% (active) | -9.05% (active) |
| CCCn1c(=O)c2[nH]c(-c3ccc(OCc4nc5ccc(F)cc5[nH]4)cc3)nc2n(CCC)c1=O | -17.8% (active) | 6.64% (active) | 47.8% | 17.1% | 8.76% (active) | 3.12% (active) | 83.2% | 55.7% | -12.7% (active) |
| CN1CCN(c2ccc(Nc3nc(NCCCNC(=O)C4CCCCC4)c4sccc4n3)cc2)CC1 | 36.6% | 69.1% | 34% | 40% | 23.1% | 30.8% | 59.5% | 63.7% | 49.1% |
| CCOC(=O)C1NN(c2ccc(S(N)(=O)=O)cc2)c2nc3nc(-c4cccs4)cc(-c4cccs4)c3c(=O)n21 (configuration not stated) | 85.4% | 50.1% | 106% | 93.1% | 74.2% | 81.2% | 107% | 69.7% | 99.5% |
| CN1CCN(c2ccc(C(=O)/C=C/c3ccc(OC(F)F)cc3)cc2)CC1 | 55% | 19.2% | -37.3% (active) | -32.8% (active) | -71.7% (active) | -62.5% (active) | -48.9% (active) | 6.74% (active) | -60.7% (active) |
| CN1C(=O)/C(=C/c2ccc3ncsc3c2)NC1=NC12CC3CC(CC(O)(C3)C1)C2 | 11.7% | -39.9% (active) | 27.4% | 5.62% (active) | -20.1% (active) | 17.3% | 10.1% | 10.4% | -5.71% (active) |
| C=C1CCC2C3(C)COC(c4cc(F)cc(F)c4)OC3CCC2(C)C1C/C=C1/C(=O)OCC1O (configuration not stated) | -50.1% (active) | -81.1% (active) | -64.2% (active) | -61.9% (active) | -45.8% (active) | -69.2% (active) | -79.9% (active) | -77.9% (active) | -58.2% (active) |
| COc1ccc2[nH]cc(/C=N/Nc3ccc(Br)cn3)c2c1 | 22.3% | -2.65% (active) | 13.8% | 19.2% | 3.69% (active) | 8.63% (active) | 10.2% | -0.565% (active) | -40.9% (active) |
| CCCn1c(=O)c2[nH]c(-c3ccc(OCc4nc5ccc(C#N)cc5[nH]4)cc3)nc2n(CCC)c1=O | 35.7% | 92.6% | 97.5% | 80.5% | -48.9% (active) | 58.2% | 95.3% | 75.5% | 65.9% |
| Cc1ccc(C(=O)N/C(=C2/OCCN2C)[P+](c2ccccc2)(c2ccccc2)c2ccccc2)cc1 | 55.3% | 86.8% | 54.4% | 84.1% | 56.4% | 57.9% | 75.1% | 55.4% | -13.3% (active) |
| O=c1[nH]c2ccc(Cl)cc2cc1CSc1ccc(Nc2nccc(-c3ccc(Cl)cc3)n2)cc1 | 78.9% | 81.7% | 47% | 3.61% (active) | 5.48% (active) | 32.9% | 67% | 31.4% | -20.1% (active) |
| N#Cc1ccc(-c2nn(-c3ccc(C(=O)O)cc3)cc2CNc2cc(Cl)cc(C(F)(F)F)c2)cc1 | 8.34% (active) | -22.5% (active) | 9.7% (active) | 21.2% | 5.75% (active) | -2.71% (active) | -27.7% (active) | 4.92% (active) | -13.7% (active) |
| COc1cccc(COc2ccc(/C=C3\Oc4cc(O)ccc4C3=O)cc2)c1 | 44.3% | 15.3% | 37.2% | 36% | 37.8% | 1.73% (active) | 25.2% | 26.1% | 12.2% |
| C=C(C)[C@@H]1CC[C@]2(C)[C@H](CC=C3[C@@H]4CC(C)(C)CC[C@]4(C(=O)N4CCOCC4)CC[C@]32C)[C@@]1(C)CCCN | -88.1% (active) | -85.3% (active) | -99.5% (active) | -65.1% (active) | -70.7% (active) | -54.2% (active) | -81.1% (active) | -82.3% (active) | -96% (active) |
| COc1ccc(CN2[C@H](C(=O)NCc3ccc(C(=O)NO)cc3)Cc3c([nH]c4ccccc34)[C@H]2C2CC2)cc1 | 40.4% | 58.6% | 18.1% | 30.9% | 36.8% | 23% | 33% | 44.7% | 3.8% (active) |
| Cc1ccc2nc3c(nc2c1)c1cc(I)ccc1n3CCN(C)C | 44.8% | 60.2% | 13.7% | 15.9% | -4.43% (active) | 9.81% (active) | -15.6% (active) | 21.1% | 5.08% (active) |
| O=C1Nc2ccc(F)cc2/C1=C/c1cccc(OCc2ccccc2)c1 | 13.8% | 23% | 5.74% (active) | 8.79% (active) | 3.46% (active) | 10.1% | 45.8% | 19% | -22.3% (active) |
| Cc1cc2nc3c4ccccc4n(CCO)c3nc2cc1C | 73.5% | 78.7% | 94.6% | 75.5% | 52.1% | 34.4% | 123% | 92.2% | 74.4% |
| Cc1ccc(/C=C/C(=O)c2ccc(S(=O)(=O)NCCNc3nc(Nc4ccc(F)cc4)nc(N(C)C)n3)cc2)cc1 | 24.8% | 64.6% | -23% (active) | -8.7% (active) | -55.8% (active) | -51.7% (active) | -11.9% (active) | -53.8% (active) | -2.81% (active) |
| O=C(Nc1nc2ccc([N+](=O)[O-])cc2s1)Nc1cc(Cl)ccc1I | -25.9% (active) | -87.2% (active) | -52.1% (active) | -50.3% (active) | -28.9% (active) | -78.8% (active) | -41.6% (active) | -48.7% (active) | -43.5% (active) |
| Cc1ccn2c(C(=O)c3ccc(Br)cc3)cc(-c3cc(-c4ccc(N(C)C)cc4)c(C#N)c(N)n3)c2c1 | 50.5% | 61.9% | 65% | 41.5% | 46.2% | 36.2% | 64.6% | 62.4% | -15% (active) |
| N#Cc1c(NC(=O)c2ccc(C(F)(F)F)cc2)sc2c1CCC(O)=C2 | 22.9% | 58.7% | -33.8% (active) | 17.1% | 9.26% (active) | 23.9% | 47.3% | 18.2% | -31.9% (active) |
| O=C(CSc1nnc(-c2ccc3nc(-c4ccc(Cl)cc4)[nH]c3c2)o1)Nc1ccc(Br)cc1 | 53.7% | -69.8% (active) | -88% (active) | -20.9% (active) | -25% (active) | -61.9% (active) | 28.9% | 15.6% | -4% (active) |
| COc1ccc(/C(CSc2nnc(-c3c[nH]c4ccccc34)n2-c2ccccc2)=N/O)cc1 | 10.4% | 16.5% | -5.25% (active) | 39.4% | 14.5% | 28.1% | 42.4% | 21.2% | 0.589% (active) |
| Nc1nnc(-c2c[nH]c3ccc(F)cc23)c(-c2c[nH]c3ncccc23)n1 | 31.7% | 46.7% | 60.9% | 73.6% | 34% | 25% | 97.9% | 49.5% | 54.1% |
